From PubChem BioAssay (Tox21)
Inconclusive results are not listed. Calls of active or inactive are those of the source. The call rests on the fitted dose curve; in most records, active means well fitted cell-killing curve with a large enough effect in the repeat runs; inconclusive means weak or mixed curves, or effect the other way; inactive means no such curve, though single readings can be large or run the other way.

test: qHTS assay for identifying genotoxic compounds that show differential cytotoxicity against isogenic chicken DT40 cell lines with known DNA damage response pathways - Rev3 mutant cell line (AID 743014); conditions: chicken DT40 Rev3-/- viability, CellTiter-Glo, 40 h; series mostly up to 68.4 µM; activity, negative = cytotoxicity: at the top concentration; further: nearly all actives have a fitted effect of over 55% in size
Description: National Center for Advancing Translational Sciences [NCATS]
NIH Chemical Genomics Center [NCGC]
U.S. Environmental Protection Agency [EPA]
National Institutes of Environmental Health Sciences [NIEHS]
National Toxicology Program [NTP]
U.S. Food and Drug Administration [FDA]
DNA repair pathways play a critical role in cellular homeostasis by repairing DNA damage induced by endogenous processes and xenobiotics. Isogenic chicken DT40 cell lines deficient in different DNA repair pathways can be used to identify genotoxic compounds and aid in characterizing the nature of the DNA damage induced. Two DNA repair-deficient cell lines with disrupted genes, Rad54/Ku70 or Rev3, were used to screen the Tox21 10K compound library. Possible genotoxicity was based on the presence of a significant increase in cytotoxicity in one or more of the DNA repair-deficient cell lines compared to that observed in the parental DNA repair-proficient cell line. CellTiter Glo viability assay (Promega, Madison, WI) was used to measure cell viability in these cells after compound treatment. This assay includes the data from the Rev3 mutant cell line.
Tox21 Assay Protocol Summary:
300 DT40 mutant cells in 5 uL/well were dispensed into white, solid-bottom 1536-well plates using a Multidrop Combi (ThermoFisher Scientific, Waltham, MA) dispenser. After the assay plates were incubated at 37 C/5% CO2 for approximately 0.5 hour, 23 nL of compounds dissolved in DMSO, positive controls or DMSO only was transferred into the assay plate by a pintool work station (Kalypsys, San Diego, CA). The assay plates were incubated at 37 C/5% CO2 for 40 hours. After 5 uL per well of CellTiter-Glo reagent was added into each well of the assay plates, the plates were incubated for 30 min at room temperature and the luminescence intensity of the plates was measured using a ViewLux (PerkinElmer, Shelton, CT) plate reader.
On the % scale 0 is the no-effect control and ±100 the full control effect; potency means the concentration at half of the fitted maximal effect.

Compound	Potency	activity, negative = cytotoxicity
Nc1ccc(S(=O)(=O)Nc2ccc(Cl)nn2)cc1	inactive	–
O=S(=O)(O)c1ccc2cc(O)c(S(=O)(=O)O)cc2c1	–	9.35% (inactive)
CC(C)C(=O)OCCc1ccccc1	–	-2.66% (inactive)
CC(C)(C)c1n[nH]c(=S)n(N)c1=O	–	0.311% (inactive)
N[C@@H](CCC(=O)Nc1ccc([N+](=O)[O-])cc1)C(=O)O	–	1.36% (inactive)
COc1ccc(-c2cc(=O)c3c(O)cc(O[C@@H]4O[C@H](CO[C@@H]5O[C@@H](C)[C@H](O)[C@@H](O)[C@H]5O)[C@@H](O)[C@H](O)[C@H]4O)cc3o2)cc1O	–	3.01% (inactive)
O=C(OCC(COC(=O)c1cccnc1)(COC(=O)c1cccnc1)COC(=O)c1cccnc1)c1cccnc1	–	-7.21% (inactive)
CCCCCCCC/C=C\CCCCCCCC(=O)OCCCC	–	-0.211% [at 31.4 µM] (inactive)
COc1cc2c(cc1OC)[C@@H]1CC(=O)[C@@H](CC(C)C)CN1CC2	21.1 µM (active)	–
CC1=CCC(C(C)C)=CC1	–	-5.33% (inactive)
Cc1ccc2c(c1)OCC(=O)CO2	–	3.02% (inactive)
C=Cc1ccccn1	–	-1.78% [at 95 µM] (inactive)
Cc1cc(C(C)(C)C)c(O)c(C)c1CC1=NCCN1	–	-12.1% (inactive)
N#Cc1ccc(C(=O)O)cc1	30.6 µM (active)	–
O=C(NCC(O)CO)c1c(I)c(C(=O)NCC(O)CO)c(I)c(N(CCO)C(=O)CO)c1I (stereo not given)	–	9.37% [at 31.4 µM] (inactive)
C=COCCOCCOCCOC=C	–	-12.9% (inactive)
CC(=O)CCCCn1c(=O)c2c(ncn2C)n(C)c1=O	–	-1.38% [at 31.4 µM] (inactive)
COCCOCCOCCOCCOCCO	–	-0.438% (inactive)
Cc1nc2n(c(=O)c1CCN1CCC(c3noc4cc(F)ccc34)CC1)CCC[C@H]2O	–	1.77% (inactive)
NCCS	–	-15.9% (inactive)

Compound	Potency	activity, negative = cytotoxicity
CC(C(=O)O)c1ccc2c(c1)CC(=O)c1ccccc1S2 (stereo not given)	–	-0.682% (inactive)
CC1(CO)CN(c2ccccc2)NC1=O (stereo not given)	–	-15.4% (inactive)
O=C(NCCN1CCOCC1)c1ccc(Cl)cc1	inactive	–
C[C@@H](O)[C@H]1C(=O)N2C(C(=O)O)=C(SCCN=CN)C[C@H]12	–	12.5% [at 31.4 µM] (inactive)
O=C(O)Cc1ccc(Cl)cc1Cl	27.3 µM (active)	–
O=C(OCc1ccccc1)C(=O)OCc1ccccc1	–	0.653% (inactive)
NNc1nnc(NN)c2ccccc12	–	17.8% (inactive)
CC(C)CCCCOC(=O)c1ccccc1C(=O)OCCCCC(C)C	–	-0.0633% (inactive)
CNC(=O)[C@H]1O[C@@H](n2cnc3c(NCc4cc(Cl)ccc4OCc4cc(C)no4)ncnc32)[C@H](O)[C@@H]1N	–	-4.78% (inactive)
O=P(O)(O)OP(=O)(O)O	–	-8.67% (inactive)
CCOc1cc(NC(C)=O)ccc1C(=O)OC	–	9.86% (inactive)
Nc1ccc2cc(S(=O)(=O)O)cc(O)c2c1	–	-2.23% (inactive)
Nc1nnc(-c2cccc(Cl)c2Cl)c(N)n1	–	7.59% (inactive)
CCc1ccc(C=O)cc1	–	1.29% (inactive)
CC(=O)Nc1ccc(S(=O)(=O)Cl)cc1	–	0.511% (inactive)
CC(C)NCC(O)COc1ccc(COCCOC(C)C)cc1 (stereo not given)	–	-2.36% (inactive)
O=C(O)c1ccc(Cl)cc1Cl	–	3.24% [at 95 µM] (inactive)
Cc1ccccc1OCC(O)CO (stereo not given)	–	9.59% (inactive)
CC(C)CC(C)CC(C)CC(C)COC(=O)c1ccccc1C(=O)OCC(C)CC(C)CC(C)CC(C)C (stereo not given)	25.3 µM (active)	–
c1ccc2nccnc2c1	–	-21.2% [at 95 µM] (inactive)
